± gives the standard deviation of the averaged measurements. Over roughly 3,800 compounds, “cell shape (eccentricity) Z-score vs DMSO control” has its median near 1.1; the lowest 2% begin near -4.7. What follows is part of a selection rich in the lowest values, with near analogues and random picks from the rest.
Tested on: human monocyte-derived macrophages (M0)
Assay: cell shape (eccentricity) Z-score vs DMSO control; higher = more elongated, M2-like morphology
Conditions: 20 µM; 24 h; macrophage state: M0 (M-CSF)
Procedure: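 Primary human monocyte-derived macrophages (M-CSF differentiated, pooled from 4 donors, 5000 cells/well in 384-well plates) were treated with each compound at 20 uM for 24 h, then fixed and stained with phalloidin/DAPI and imaged on an Opera Phenix (6 fields, about 1000 cells/well). Cell eccentricity was measured with CellProfiler, and a Z-score (t-test) was computed against 4 DMSO control wells in the same row. Negative values mean round (M1-like) cells and positive values mean elongated (M2-like) cells; the paper's hit cutoffs are Z <= -4 (M1) and Z >= 6 (M2). Scale: negative = round, M1-like.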

Compound	cell shape (Z-score)
CC(=O)O[C@H]1C[C@@H](OC(C)=O)C(C)(C)C2C[C@@H](OC(C)=O)[C@]3(C)C(CC[C@@]4(C)[C@H](c5ccoc5)C(=O)[C@H]5O[C@]543)[C@]21C (stereo not given in full)	0.275
O=c1[nH]c2ccccc2n1CCCN1CCC(n2c(=O)[nH]c3cc(Cl)ccc32)CC1	-1.03
O=C(N[C@H]1CN2CCC1CC2)c1ccc(Cl)cc1	1.37
CC(C)[C@]12O[C@H]1[C@@H]1O[C@]13[C@]1(O[C@H]1CC1C4=C(CC[C@@]13C)C(=O)OC4)[C@@H]2O (stereo not given in full)	8.48
C(=Cc1ccccc1)CN1CCN(CCOC(c2ccccc2)c2ccccc2)CC1	1.98
CC(C)(O)c1cc(O)c2c(c1)CCC1C(C)(C(=O)O)CCCC21C (stereo not given)	0.93
COc1ccc2c(c1O)-c1cc(O)cc3c1[C@@H](C2)N(C)CC3	0.611
CN1c2ccccc2C(NCCCCCCC(=O)O)c2ccc(Cl)cc2S1(=O)=O (stereo not given)	0.787
CCNC(=O)C1OC(n2cnc3c(N)ncnc32)C(O)C1O (stereo not given)	4.21
Cc1c(C(=O)c2cccc3ccccc23)c2cccc3c2n1[C@H](CN1CCOCC1)CO3	-5.15
CC12C(=O)OC(=O)C1(C)C1CCC2O1 (stereo not given)	-12.8
C[C@]12CCC3C(CC[C@]4(O)C[C@@H](O)CC[C@]34C=O)[C@@]1(O)CCC2C1=CC(=O)OC1 (stereo not given in full)	-3.05
C=CCC1(C(C)CCC)C(=O)N=C(S)NC1=O (stereo not given)	2.85
COc1cc(Br)c(OC)c2c1C(CN)C2 (stereo not given)	-4.96
COc1cc([C@@H]2c3cc4c(cc3[C@H](OC(C)=O)[C@H]3COC(=O)[C@H]23)OCO4)cc(OC)c1OC	9.18
C=C1[C@@H](C)[C@H]2[C@H](Cc3ccccc3)NC(=O)[C@]23OC(=O)/C=C/[C@H](O)CCC[C@@H](C)C/C=C/[C@H]3[C@@H]1O	-24.4
Cc1c(C(=O)c2cccc3ccccc23)c2cccc3c2n1[C@@H](CN1CCOCC1)CO3	3.85
C[C@H]1O[C@@H](O[C@H]2CC[C@]3(CO)C4CC[C@]5(C)[C@@H](C6=CC(=O)OC6)CC[C@]5(O)C4CC[C@H]3C2)[C@H](O)[C@H](O)[C@@H]1O (stereo not given in full)	1.31
C[C@H]1O[C@@H](O[C@H]2CC[C@]3(CO)C4CC[C@]5(C)[C@@H](C6=CC(=O)OC6)CC[C@]5(O)[C@@H]4CC[C@H]3C2)[C@H](O)[C@H](O)[C@@H]1O[C@@H]1O[C@H](CO)[C@@H](O)[C@H](O)[C@H]1O (stereo not given in full)	-6
O=C1NCN(c2ccccc2)C12CCN(CCCOc1ccc(F)cc1)CC2	1.17

Compound	cell shape (Z-score)
CC(C)c1c(CN(C)C(C)Cc2ccccc2)n(C)n(-c2ccccc2)c1=O (stereo not given)	2.2
CC(=Cc1csc(C)n1)[C@H]1C[C@@H]2O[C@]2(C)CCC[C@H](C)[C@H](O)[C@@H](C)C(=O)C(C)(C)[C@@H](O)CC(=O)O1	0.111
Fc1ccc(C(OCCN2CCN(CC=Cc3ccccc3)CC2)c2ccc(F)cc2)cc1	-4.91
CCCN(CCC)C1CCc2c(OC)cccc2C1C (stereo not given)	4.87
CC(C)(O)CCC(=O)[C@](C)(O)[C@H]1[C@H](O)C[C@@]2(C)[C@@H]3CC=C4C(C=C(O[C@@H]5O[C@H](CO)[C@@H](O)[C@H](O)[C@H]5O)C(=O)C4(C)C)[C@]3(C)C(=O)C[C@]12C (stereo not given in full)	1.51
C=CCN1C[C@H](C)N([C@H](c2ccc(C(=O)N(CC)CC)cc2)c2cccc(O)c2)C[C@H]1C	1.38
C=C[C@H]1C[N@@]2CC[C@H]1C[C@H]2[C@H](O)c1ccnc2ccccc12	2.46
N#CC(C#N)=Cc1cc(O)c(O)c([N+](=O)[O-])c1	-0.026
CC1=CC(=O)c2c(O)cccc2C1=O	-4.68
Fc1ccc(C(OCCN2CCN(CCCc3ccccc3)CC2)c2ccc(F)cc2)cc1	-0.302
Cc1ccc2c(c1)Cc1c(C(=O)NC3CCCCC3)nn(-c3ccc(Cl)cc3Cl)c1-2	2.43
CCOC(=O)c1ncn2c1CN(C)C(=O)c1cc(N=[N+]=[N-])ccc1-2	2.52
CC(C)(C)c1cc(C=C(C#N)C#N)cc(C(C)(C)C)c1O	-0.65
CC(C)CC1C(=O)N2CCC[C@H]2C2(O)O[C@](NC(=O)C3C=C4c5cccc6[nH]c(Br)c(c56)C[C@H]4N(C)C3)(C(C)C)C(=O)N12 (stereo not given in full)	4.71
c1ccc(CCCN2CCN(CCOC(c3ccccc3)c3ccccc3)CC2)cc1	4.69
CO[C@@H]1[C@H](O)[C@@H](O[C@@H]2C[C@H]3CC[C@@H]4C(CC[C@]5(C)[C@@H](C6=CC(=O)OC6)CC[C@]45O)[C@@]3(C)[C@H](O)C2)O[C@H](C)[C@@H]1O[C@@H]1O[C@H](CO)[C@@H](O)[C@H](O)[C@H]1O (stereo not given in full)	-2.59 ± 0.87
CC(C)(O)/C=C/C(=O)[C@](C)(O)C1[C@H](O)C[C@@]2(C)C3CC=C4C(CC(=O)C(=O)C4(C)C)[C@]3(C)C(=O)C[C@]12C (stereo not given in full)	-23.9
CC1(C)C(=O)C=C[C@@]2(C)C1C[C@@H](O)[C@]1(C)C2CC[C@@]2(C)[C@H](c3ccoc3)OC(=O)[C@H]3O[C@]321 (stereo not given in full)	1.86
O=c1ccc2cc(O[C@@H]3O[C@H](CO)[C@@H](O)[C@H](O)[C@H]3O)c(O)cc2o1	2.48
C/C=C/c1ccc2c(c1)OCO2	2.7
